Measured values taken from PubChem BioAssay (NCATS).
Inconclusive results are not listed. Values without a mark were called inactive. The call rests on the fitted dose curve; in most records, active means well fitted curve in the direction sought with a large enough effect; inconclusive means small, poorly fitted or top-dose-only effect, or another doubt; inactive means no such curve, though single readings can be large or run the other way.

What follows are compounds tested against Thioredoxin reductase 1, cytoplasmic (Rattus norvegicus) (UniProt O89049) (assay: qHTS Assay for Substrates of Mammalian Selenoprotein Thioredoxin Reductase 1 (TrxR1) (AID 488772; further: 0% is about no effect)). Details: purified TrxR1, NADPH consumption substrate assay; series mostly up to 57.1 µM; activity change, negative = NADPH consumption: at the top concentration.
Description: The selenoprotein thioredoxin reductase (TrxR; EC 1.8.1.9) is a FAD containing homodimeric pyridine nucleotide-disulfide oxidoreductase with many cellular roles. Together with NADPH and its prime substrate thioredoxin (Trx), the enzyme forms the core of the Trx system. The mammalian Trx system exerts a wide spectrum of functions including redox regulation, antioxidant defense, regulation of transcription factors as well as support of cell growth and replication. Many of these functions involve the reduction of Trx, which may subsequently reduce a number of different substrates including ribonucleotide reductase, peroxiredoxins or NFkB. Mammalian TrxR itself also has a broad substrate specificity, reducing both protein and non-protein substrates, including low molecular weight compounds such as dehydroascorbate, lipoic acid, ubiquinone, and juglone. In addition, several drugs in clinical use for anticancer treatment are indeed known to target TrxR1.
This BioAssay is a validation of an NADPH fluorescence-based, dual-purpose qHTS rTrxR1 assay designed to find potential inhibitors and substrates of rTrxR1. For this particular BioAssay, actives are potential substrates. See related BioAssay for inhibitors data deposition.
Assay protocol: 2 uL of reagents (buffer in column 4 as negative control and 90 nM rTrxR1 in columns 1-3 and 5-48) were dispensed into Greiner black solid-bottom 1,536-well assay plates, followed by 1 uL of NADPH (400 uM final concentration) to each well. The plates were centrifuged at 1000 rpm for 15 seconds and subsequently incubated for 5 min at room temperature (~22 deg C) to allow for rTrxR1 reduction. Compounds (23 nL) were then transferred via Kalypsys pin tool equipped with 1536-pin array (10 nL slotted pins, V&P Scientific, San Diego, CA). In addition, a duplicate 2-fold serial dilution of the control compounds auranofin, a known gold-based TrxR1 inhibitor, and juglone (5-hydroxy-1,4-naphthoquinone), a natural TrxR1 substrate, were pin-transferred to columns 2 and 3, respectively. After incubation for 15 min at room temperature (~22 deg C), 1 uL of selenite (400 uM final concentration) were dispensed to each well. The plate was immediately transferred to a ViewLux high-throughput CCD imager (PerkinElmer), wherein kinetic measurements of NADPH fluorescence (Ex 340 nm, Em 450 nm) were acquired (8 minute kinetic read, see Table 1). Read 1 was utilized to assess the capacity of a compound to serve as an rTrxR1 substrate, i.e. a decrease in NADPH fluorescence compared to the no-compound background is an indication of a substrate behavior for that particular compound. For inhibitory activity of a compound, delta values, computed as the difference in fluorescence intensity between the first and last reads of an 8-minute time kinetic window, were used. All reagents were diluted in an assay buffer consisting of 50 mM Tris-HCl, pH 7.5, 2 mM EDTA, and 0.01% Tween-20.
Throughout the screen, reagent bottle and all liquid lines were made light-tight to minimize reagent degradation. All screening operations were performed on a fully integrated robotic system (Kalypsys, San Diego, CA) containing one RX-130 and two RX-90 anthropomorphic robotic arms (Staubli, Duncan, SC). Library plates were screened starting from the lowest and proceeding to the highest concentration, and a 'double-pinning' step of the highest concentration was required to access higher concentrations of compounds. Vehicle-only plates, with DMSO being pin-transferred to the columns 5-48, were inserted uniformly at the beginning and the end of each library in order to monitor and record any shifts in the background, which can be affected by reagent dispensers or loss in enzyme activity over time. Screening data were corrected, normalized, and concentration-effect relationships were derived by using publicly-available curve fitting algorithms developed in-house (http://ncgc.nih.gov/pub/openhts).

Chain of Thioredoxin reductase 1, cytoplasmic (Rattus norvegicus) (O89049 whole entry, looked up): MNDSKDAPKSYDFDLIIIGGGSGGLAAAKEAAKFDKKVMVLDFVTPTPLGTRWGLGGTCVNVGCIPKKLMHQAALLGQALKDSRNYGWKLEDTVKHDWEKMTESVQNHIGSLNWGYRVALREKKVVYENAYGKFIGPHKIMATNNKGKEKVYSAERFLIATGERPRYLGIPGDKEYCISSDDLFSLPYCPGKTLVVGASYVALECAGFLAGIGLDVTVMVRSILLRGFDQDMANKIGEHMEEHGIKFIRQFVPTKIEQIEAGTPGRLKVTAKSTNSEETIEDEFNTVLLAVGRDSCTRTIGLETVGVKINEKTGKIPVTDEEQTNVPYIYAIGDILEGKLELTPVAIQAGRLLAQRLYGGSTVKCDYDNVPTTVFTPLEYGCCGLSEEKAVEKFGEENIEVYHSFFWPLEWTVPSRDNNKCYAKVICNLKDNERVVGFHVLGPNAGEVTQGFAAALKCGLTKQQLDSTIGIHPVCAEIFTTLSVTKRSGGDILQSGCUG

| Compound | activity change, negative = NADPH consumption |
| --- | --- |
| CCSC(=N)N | -1.03% |
| NC(=Nc1ccccc1)NC(=O)c1nc(Cl)c(N)nc1N | 19.2% |
| Cc1ccccc1/C=C/C1=NCCN1 | -9.71% |
| O=C(O)c1cc2cc(F)ccc2[nH]1 | 4.98% |
| N[C@H](C(=O)O)[C@H](O)C(=O)O | -7.7% |
| C=CCN1CCc2c(cc(O)c(O)c2Cl)C(c2ccccc2)C1 (stereo not given) | -0.224% |
| CC(N)(Cc1ccc(O)cc1)C(=O)O (stereo not given) | -2.06% |
| CNc1ncnc2c1ncn2[C@H]1C[C@H](OP(=O)(O)O)[C@@H](COP(=O)(O)O)O1 | -18% |
| CC(=O)O[C@H]1Cc2ccccc2N(C(N)=O)c2ccccc21 | -3.02% |
| N#CC(=C(\N)Sc1ccccc1N)/C(C#N)=C(/N)Sc1ccccc1N | -15.5% |
| N=C(N)SCCN | -1.61% |
| CN1C2CCC1CC(OC(c1ccccc1)c1ccccc1)C2 (stereo not given) | -14.9% |
| O=S(=O)(c1cccc2c(Cl)cccc12)N1CCCNCC1 | -6.94% |
| CCCCS(=N)(=O)CC[C@H](N)C(=O)O (stereo not given in full) | -3.12% |
| COc1cccc(OC)c1OCCNCC1CSc2ccccc2O1 (stereo not given) | -5.72% |
| COC(=O)C(N)Cc1ccc(Cl)cc1 (stereo not given) | 8.58% |
| N#C/C(=C\c1ccc(O)c(O)c1)C(=O)NCCc1ccccc1 | -8.47% |
| CC(C)(C)c1ccc(/C=C/C(=O)Nc2ccc3c(c2)OCCO3)cc1 | -14.2% |
| c1ccc(C(NCCNC(c2ccccc2)c2ccccc2)c2ccccc2)cc1 | -8.84% |
| O=C(O)/C=C/c1ccc(O)c(O)c1 | -7.92% |

| Compound | activity change, negative = NADPH consumption |
| --- | --- |
| CC1CNCCN1S(=O)(=O)c1cccc2cnccc12 (stereo not given) | -9.66% |
| O=C(O)C1=CCCNC1 | -3.54% |
| CC[n+]1c(/C=C/C=C2/N(C)c3ccccc3C2(C)C)sc2ccccc21 | -0.659% |
| O=c1[nH]c(=S)[nH]c(-c2ccccc2)c1Cc1c(O)ccc2ccccc12 | -12.2% |
| NC(=O)CC[C@H](N)C(=O)O | -3.36% |
| CCCc1c(OCCCOc2ccc(OCC(=O)O)cc2)ccc(C(C)=O)c1O | -8.47% |
| Cc1cc2c(cc1Cl)N(C(=O)Nc1ccnc3ccccc13)CC2 | -4.67% |
| O=[N+]([O-])c1cccc2cn[nH]c12 | -1.85% |
| NC/C=C\C(=O)O | -9.61% |
| CCCn1c(=O)c2[nH]c(C3CCCC3)nc2n(CCC)c1=O | -5.69% |
| O=c1cc(-c2ccccc2)[nH]c2nc(Cl)ccc12 | -3.7% |
| N[C@H](C(=O)O)[C@H]1C[C@@H]1C(=O)O | -9.81% |
| COc1ccc2c(c1)c(CC(=O)O)c(C)n2Cc1ccc(Cl)cc1 | 0.161% |
| CC(=O)[C@H]1CCC2C3CC=C4C[C@@H](OS(=O)(=O)O)CC[C@]4(C)C3CC[C@@]21C (stereo not given in full) | -3.63% |
| NOCC(=O)O | 0.232% |
| Cc1nc(N=Nc2cc(S(=O)(=O)O)c3cc([N+](=O)[O-])cc(S(=O)(=O)O)c3c2)c(COP(=O)(O)O)c(C=O)c1O | -11.3% |
| O=c1ccc2c(OCCCCc3ccccc3)c3ccoc3cc2o1 | -0.0993% |
| CN1CCCC1CCOC(C)(c1ccccc1)c1ccc(Cl)cc1 (stereo not given) | -3.96% |
| Cn1c(=O)c2c(nc(/C=C/c3cccc(Cl)c3)n2C)n(C)c1=O | 49.2% |
| CC(C)(CO)Cc1cc(C(C)(C)C)c(O)c(C(C)(C)C)c1 | -4.21% |
